Experimental findings from PubChem BioAssay (Tox21) are described below.

Records with an inconclusive call do not appear. Active and inactive are the calls of the source. Calls follow the shape of the dose curve; as a rule, active = well fitted activation curve with a large enough effect in the signal ratio in the repeat runs (not every such curve was filed as active); inconclusive = weak or mixed curves, or effect the other way; inactive = no such curve, though single readings can be large or run the other way; the % refers to the signal ratio.
% is scaled to controls: 0 for no effect and ±100 for the full control effect.

Peroxisome proliferator-activated receptor gamma (Homo sapiens), sequence (P37231 whole entry, looked up): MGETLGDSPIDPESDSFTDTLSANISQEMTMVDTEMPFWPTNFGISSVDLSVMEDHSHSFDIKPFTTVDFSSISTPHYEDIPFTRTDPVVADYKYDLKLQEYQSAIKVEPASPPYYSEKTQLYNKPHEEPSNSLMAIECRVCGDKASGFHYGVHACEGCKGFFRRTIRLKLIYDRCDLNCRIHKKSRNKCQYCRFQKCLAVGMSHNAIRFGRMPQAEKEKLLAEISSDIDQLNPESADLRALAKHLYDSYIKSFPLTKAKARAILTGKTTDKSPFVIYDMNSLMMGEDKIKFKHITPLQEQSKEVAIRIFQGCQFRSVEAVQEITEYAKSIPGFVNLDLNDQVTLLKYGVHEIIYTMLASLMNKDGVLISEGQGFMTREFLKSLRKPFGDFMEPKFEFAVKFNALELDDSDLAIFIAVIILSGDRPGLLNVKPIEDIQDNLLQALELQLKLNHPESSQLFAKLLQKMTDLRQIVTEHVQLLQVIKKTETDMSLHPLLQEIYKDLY

This assay has as its target Peroxisome proliferator-activated receptor gamma (Homo sapiens) (UniProt P37231). The assay can be described thus: qHTS assay to identify small molecule agonists of the peroxisome proliferator-activated receptor gamma (PPARg) signaling pathway (AID 743094). Conditions: HEK293H PPARg-UAS-bla, beta-lactamase FRET ratio, 17 h; series mostly up to 57 µM; activation: at the top concentration. The source says: U.S. Tox21 Program National Center for Advancing Translational Sciences [NCATS] NIH Chemical Genomics Center [NCGC] U.S. Environmental Protection Agency [EPA] National Institutes of Environmental Health Sciences [NIEHS] National Toxicology Program [NTP] U.S. Food and Drug Administration [FDA] Tox21 Assay Overview: The peroxisome proliferator-activated receptors (PPARs) are lipid-activated transcription factors of the nuclear receptor superfamily with three distinct subtypes namely PPAR alpha, PPAR delta (also called PPAR beta) and PPAR gamma (PPARg). All these subtypes heterodimerize with Retinoid X receptor (RXR) and these heterodimers regulate transcription of various genes. PPAR-gamma receptor (glitazone receptor) is involved in the regulation of glucose and lipid metabolism. To identify the compounds that activate PPAR-gamma signaling, GeneBLAzer PPAR gamma UAS-bla HEK293H cell line (Invitrogen, Carlsbad, CA, USA) containing a beta-lactamase reporter gene under control of the control of an upstream activator sequence (UAS) stably integrated into HEK293H cells was used to screen Tox21 compound library.
Tox21 Assay Protocol Summary: PPARg-bla cells were dispensed at 3000 cells/6uL/well in 1536-well black wall/clear bottom plates using a Multidrop Combi (Thermo Fisher Scientific, Waltham, MA) dispenser. After the assay plates were incubated at 37C and 5% CO2 for 5 h, 23 nL of compounds dissolved in DMSO, positive controls or DMSO only was transferred to the assay plate by a Pintool station (Kalypsys, San Diego, CA). The assay plates were incubated at 37C for 17 h. After 1 uL of LiveBLAzerTM B/G FRET substrate was added using a Bioraptr Flying Reagent Dispenser (FRD) workstation (Beckman Coulter, Indianapolis, IN, USA), the plates were incubated at room temperature for 1 h, and fluorescence intensity was measured by an Envision plate reader (PerkinElmer, Shelton, CT).
(qHTS replaces the single test concentration by a dilution series.)
On to `C=CC(C)(CCC=C(C)C)OC(=O)C(C)C` (stereo not given), for which the “activation” value is 4.27% (inactive). Take `CC(CN1CC(=O)NC(=O)C1)N1CC(=O)NC(=O)C1` (stereo not given): the “activation” value was -1.19% (inactive). Consider `CCCCN(CCCC)CCCCCCN(CCCC)CCCC`, for which the “activation” value is -3.47% (inactive). Then `CCOC(=O)COc1ccc2c(C)c(CCN(CC)CC)c(=O)oc2c1Cl`, with 0.429% (inactive); and `CCCCCCC(O)CO` (stereo not given), with -6.88% (inactive).

Regarding `CCCCCCC(=O)c1ccccc1`, the “activation” value was -0.347% (inactive). Consider `C=C(C)C(=O)OCCCC`, for which the “activation” value is 2.26% [at 78.9 µM] (inactive).

`CN1CCN(C(=O)C2CCCCC2)CC1`: the “activation” value was -1.54% (inactive).

`O=S(=O)(O)c1ccc(Cl)cc1`: the “activation” value is 0.726% (inactive). In the case of `CCNC(=O)C(C)OC(=O)Nc1ccccc1` (stereo not given), the “activation” value was -1.17% (inactive).

As to `COCc1nnc(-c2ccc[n+]([O-])c2)n1-c1c(Cl)c(Cl)cc2[nH]c(=O)c(=O)[nH]c12`, the “activation” value is 0.301% (inactive). For the compound `CC(C)=CCC/C(C)=C\C#N`, the “activation” value is 1.29% (inactive). As for `C=CCN1CCc2nc(N)sc2CC1`, the “activation” value is -1.37% (inactive). Take `CCCCc1ccc(Cl)cc1`: the “activation” value was -5.27% (inactive). Then `Cc1cc(O)c(Cl)cc1C`, with -0.736% (inactive).

`C/C(=N\O)c1ccc(OCC(=O)N2CCCCC2)cc1`: the “activation” value is -4.14% (inactive).

As for `N=C(N)S(=O)O`, the “activation” value was -2.19% (inactive). Then `CCN1CCN(C(=O)N[C@@H](C(=O)N[C@@H]2C(=O)N3[C@@H]2SC(C)(C)[C@H]3C(=O)O)c2ccccc2)C(=O)C1=O`, with -3.98% (inactive); and `CCCC(=O)OC`, with -1.7% (inactive); and `C=CC(=O)OCC[N+](C)(C)C`, with -2.23% [at 78.9 µM] (inactive).

Regarding `CC(C)(C)NCC(O)COc1cccc2c1CCC(=O)N2` (stereo not given), the “activation” value is -1.53% [at 26.2 µM] (inactive). On to `C/C=C(\C)C=O`, for which the “activation” value is -9.29% [at 78.9 µM] (inactive). `O=C1Nc2ccccc2C1=O`: the “activation” value was 0.159% (inactive). With `COc1cc(OC)cc(OC)c1`, the “activation” value was -0.29% (inactive).

As for `CC(C)(C)OC(=O)c1ccccc1C(=O)O`, the “activation” value is 0.709% (inactive).

In the case of `C=CCN(CC=C)CC=C`, the “activation” value was 3.08% (inactive). Then `CN(C)CCc1c[nH]c2ccc(CS(=O)(=O)N3CCCC3)cc12`, with 0.492% (inactive); and `CCCC[O][Al]([O]CCCC)[O]CCCC`, with -0.394% (inactive); and `NS(=O)(=O)c1cc2c(cc1C(F)(F)F)NCNS2(=O)=O`, with -3.23% [at 26.2 µM] (inactive). As to `C=CCCCCCCCCCCCCCC`, the “activation” value was -3.25% [at 26.2 µM] (inactive). Then `COc1cnc(NS(=O)(=O)c2ccc(N)cc2)nc1`, with -0.394% [at 26.2 µM] (inactive). Then `CCCCCCCCCCCCCCBr`, with -0.302% [at 78.9 µM] (inactive); and `Cc1ccc(O)c([N+](=O)[O-])c1`, with -0.0405% [at 78.9 µM] (inactive); and `CC(C)(Sc1cc(C(C)(C)C)c(O)c(C(C)(C)C)c1)Sc1cc(C(C)(C)C)c(O)c(C(C)(C)C)c1`, with -1.02% [at 26.2 µM] (inactive).

In the case of `COC(=O)c1ccccc1Cl`, the “activation” value was -0.261% (inactive). For the compound `O=Cc1ccccc1S(=O)(=O)O`, the “activation” value is -4.15% (inactive). Then `CCOC(=O)CC(C(C)=O)C(C)=O`, with -2.67% (inactive); and `O=c1c(O)c(O)c1=O`, with 0.183% (inactive). For `CC(C)CC(O)Cc1ccccc1` (stereo not given), the “activation” value was -2.84% (inactive). Then `O=C(OOC(=O)c1ccccc1)c1ccccc1`, with 2.9% (inactive).
